HepG2 viability: kills HepG2 cells in TGF-b inhibitor counter-screen; HepG2 CAGA-GFP viability, ATP luminescence, 18 h; Potency, µM (doses to about 46.1 µM), inactives show at the top dose activity change, negative = cytotoxicity, most hits filed as cytotoxic; 410,000 compounds, 0.76% hits; AID 588856
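CellTiter-Glo luminescence gave cytotoxicity after 18 hours at 37 degrees C. The cells were HepG2 CAGA-GFP in 1% FBS DMEM, stimulated with 500 pg/mL TGF-beta after compound addition. %Activity was normalised to no-cell wells (complete cell-killing) and DMSO (no toxicity), and curves were fitted and classified.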
ATXN viability: reduces viability in counter-screen for ATXN expression inhibitors; S2 cells (HEK-293 line with an ATXN2-luciferase reporter) viability, CellTiter-Fluor protease fluorescence, 24 h; Potency, µM (top dose mostly 56.7 µM), most hits filed as cytotoxic; 400,000 compounds, 0.49% hits; AID 651635; further: nearly all actives have a fitted effect of over 40% in size
TGFb SMAD3 inh: TGF-b pathway inhibition; Potency, µM (top dose mostly 46.1 µM), without a hit: top-dose activity, negative = inhibition, most hits filed as inhibitors; 410,000 compounds, 1.2% hits; HepG2 CAGA-GFP TGF-b/SMAD3 reporter, GFP fluorescence, 18 h; TGF-beta stimulated, 500 pg/mL final; further: on the % scale 0 is the no-effect control and ±100 the full control effect; nearly all actives have a fitted effect of over 65% in size
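HEPG2 CAGA-GFP reporter cells (1000/well, DMEM with 1% FBS) received compounds, then recombinant TGF-beta at 500 pg/mL final for 18 hours at 37 degrees C. Per-cell GFP summed per well was normalised to unstimulated and stimulated DMSO controls before curve fitting.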
DT40 TDP1 CPT: growth inhibition of DT40 Tdp1-/-;hTDP1 cells with camptothecin (screen for TDP1 inhibitors); 420,000 compounds, 12% hits; Potency, µM (doses to about 46.2 µM), for inactives: top-dose activity change, negative = growth inhibition, hits mostly inhibitors; AID 686979; chicken DT40 Tdp1-/-;hTDP1 cells + 20 nM CPT, ATP luminescence, 48 h; further: on the % scale 0 is the no-effect control and ±100 the full control effect; nearly all actives have a fitted effect of over 55% in size
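Cell growth measured by CellTiter-Glo luminescence after a minimum 48 h, 37 C compound exposure with 20 nM CPT in Tdp1-knockout DT40 cells stably expressing hTDP1, seeded 400/well; qHTS titration format.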
ATXN2 expr inh: ATXN2 expression inhibition | HEK-293 ATXN2-luciferase reporter, luminescence, 24 h | Potency, µM (highest dose often 57 µM), without a hit: at the top dose activity change, negative = inhibition, most hits filed as inhibitors | 360,000 compounds, 0.72% hits; further: on the % scale 0 is the no-effect control and ±100 the full control effect; nearly all actives have a fitted effect of over 55% in size
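qHTS (up to 57 uM final) was run with 24 h compound exposure of reporter cells at 37 °C. Each well was multiplexed: SteadyGlo luminescence measured ATXN2-luciferase expression after a fluorogenic Gly-Phe-AFC viability readout (25 uM final).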
DT40 TDP1 no CPT: qHTS for Inhibitors of human tyrosyl-DNA phosphodiesterase 1 (TDP1): qHTS in cells in absence of CPT; DT40 Tdp1-/- hTDP1 cells, no CPT, ATP luminescence, 48 h; Potency, µM (highest dose often 46.2 µM), inactives show at the top dose activity change, negative = growth inhibition, hits mostly inhibitors; 420,000 compounds, 15% hits; AID 686978, 2013; further: on the % scale 0 is the no-effect control and ±100 the full control effect; nearly all actives have a fitted effect of over 55% in size
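Stably hTDP1-transfected Tdp1-null chicken DT40 cells were treated with library compounds minus camptothecin and grown for at least 48 hr at 37 °C, after which cellular ATP was quantified by luminescence.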
* marks the source's active call; other numbers are inactive results; i = inactive; ? = inconclusive; . = not tested or not shown. The list is not random: actives were taken first. Their share in the collection is about 17%. The call rests on the fitted dose curve; in most records, active means well fitted curve in the direction sought with a large enough effect; inconclusive means small, poorly fitted or top-dose-only effect, or another doubt; inactive means no such curve, though single readings can be large; an effect the other way counts as inactive or inconclusive. Potency means the concentration at half of the fitted maximal effect.

SMILES	HepG2 viability	ATXN viability	TGFb SMAD3 inh	DT40 TDP1 CPT	ATXN2 expr inh	DT40 TDP1 no CPT
CC(C)OP(=O)(OC(C)C)C(NCc1ccccc1)c1ccccc1 (configuration not stated)	-26.4%	i	-3.2%	?	-20.0%	23.1µM*
COc1cc(C2c3cc4c(cc3CC3COC(=O)C32)OCO4)cc(OC)c1OC (configuration not stated)	5.0%	?	?	0.0206µM*	-2.9%	0.0052µM*
O=C(Nc1ccc(Cl)c(C(F)(F)F)c1)NC1CC2CCCC(C1)N2Cc1ccccc1 (configuration not stated)	-114.9%	?	20µM*	18.4µM*	?	13µM*
COC(=O)[C@@H]1[C@H]2CC[C@@H](C[C@H]1OC(=O)c1ccccc1)N2C	.	.	.	12.0%	.	-3.8%
COCCOC(=O)c1c(N)n(Cc2ccc(OC)cc2)c2nc3ccccc3nc12	-1.1%	i	26.9%	?	-0.4%	20.6µM*
CC(=NCc1ccco1)c1c(O)n(Cc2ccccc2)c(=O)[nH]c1=O	-3.9%	i	-0.9%	-18.6%	-1.7%	-4.9%
CC1CCC[C@H](O)CCCCCc2cc(O)cc(O)c2C(=O)O1 (some centres not stated)	-13.8%	i	3.6%	-22.1%	-6.8%	?
COc1ccc(C(=O)N2CCN(c3nc4c(OC)cccc4s3)CC2)cc1OC	-27.4%	.	-17.4%	18.4µM*	.	14.6µM*
CC(C#N)CCC#N (configuration not stated)	0.5%	i	0.0%	-1.2%	2.2%	-7.2%
O=C(CCCCCn1c(=S)[nH]c2ccccc2c1=O)N1CCC2(CC1)OCCO2	5.6%	i	-1.3%	-27.6%	0.5%	-21.3%
CCOC(=O)[C@H](CCc1ccccc1)N[C@@H](C)C(=O)N(CC(=O)O)C1Cc2ccccc2C1	.	i	.	?	-3.8%	?
O=C(O)Cc1ccc(OCCNC[C@H](O)c2ccccc2)cc1	.	i	.	-16.7%	11.8%	?
COc1cccc(Oc2c(C)oc3cc(OC(=O)N(C)C)ccc3c2=O)c1	4.7%	i	4.9%	?	-10.7%	-15.1%
CCCC1=C(C(=O)OCC)C2(C(=O)Nc3ccccc32)C(C#N)=C(N)O1 (configuration not stated)	-0.3%	i	?	?	16.3%	-23.3%
O=C(COc1ccccc1F)N1CCN(Cc2cc(=O)n3nc(-c4ccccc4Cl)sc3n2)CC1	-4.1%	i	-9.6%	?	0.4%	14.6µM*
NC1CCc2cc(O)c(O)cc2C1 (configuration not stated)	4.7%	i	-2.5%	20.6µM*	-2.5%	13µM*
O=C(c1ccc2c(c1)N(Cc1ccc(F)cc1Cl)C(=O)c1ccccc1S2)N1CCC2(CC1)OCCO2	-19.1%	.	11.2µM*	23.1µM*	.	23.1µM*
CC[C@@H](C(=O)[C@@H](C)[C@@H](O)[C@H](C)[C@@H]1O[C@@H]([C@@H](CC)C(=O)O)CC[C@@H]1C)[C@H]1O[C@]2(C=C[C@@H](O)[C@]3(CC[C@@](C)([C@H]4CC[C@](O)(CC)[C@H](C)O4)O3)O2)[C@H](C)C[C@@H]1C	-20.1%	5.62µM*	?	0.581µM*	4.47µM*	0.517µM*
CN1CCc2cc(O)cc3c2C1Cc1ccc(O)c(O)c1-3 (configuration not stated)	.	.	.	2.59µM*	.	2.06µM*
CCOP(=O)(CN(CC)CCNP(=O)(OCC)OCC)OCC	-12.1%	i	?	-3.6%	100.8%	-8.6%

High-throughput results as filed in PubChem BioAssay.
